Where “and” joins values, the source holds several entries; their conditions need not be identical. Identical values can stand only once. A number with no mark means an inactive call. Records with an inconclusive call do not appear. Calls of active or inactive are those of the source. Unless noted, the call rests on the fitted dose curve; in most records, active means well fitted curve in the direction sought with a large enough effect in the repeat runs; inconclusive means weak or mixed curves; inactive means no such curve, though single readings can be large; an effect the other way counts as inactive or inconclusive.

Assay [1] can be described thus: qHTS assay to test for compound auto fluorescence at 535 nm (green) in HEK293 cells (AID 720680). (In general: Quantitative high-throughput screening tests each substance at several concentrations.)
The nature of assay [2]: qHTS assay to test for compound auto fluorescence at 460 nm (blue) in HEK293 cell free culture (AID 720681). The procedure, abridged: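 Compounds were added to cell-free DMEM with 10% FBS and fluorescence read directly. The blue channel used 405 nm excitation and 460 nm emission, with triamterene as the reference fluorophore.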
Assay [3] is described as follows: qHTS assay to test for compound auto fluorescence at 535 nm (green) in HEK293 cell free culture (AID 720682). The procedure, abridged:
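Each library compound, or DMSO control, is added by pintool to medium alone, comprising DMEM and 10% FBS. Emission at 535 nm following 485 nm excitation is quantified against fluorescein.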

A short description of assay [4]: qHTS assay to test for compound auto fluorescence at 590 nm (red) in HepG2 cell free culture (AID 720684). The procedure, abridged: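 Rose Bengal sodium served as the reference for red signal. Test compounds were dispensed into serum-containing MEM (10% FBS) without cells, and plates were read at 540/590 nm.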
The nature of assay [5]: qHTS assay to test for compound auto fluorescence at 460 nm (blue) in HepG2 cell free culture (AID 720685). The procedure, abridged:
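Cell-free plates of MEM plus 10% FBS received 23 nL compound or DMSO vehicle; blue-channel (405/460 nm) intensity scored against triamterene as reference fluorophore.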

Assay [6] can be described thus: qHTS assay to test for compound auto fluorescence at 535 nm (green) in HepG2 cell free culture (AID 720686).
Assay [7] in a line: qHTS assay to test for compound auto fluorescence at 460 nm (blue) in HepG2 cells (AID 720687). The procedure, abridged: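 HepG2 cells in MEM with 10% FBS, attached overnight at 37 C, were exposed to compound or DMSO for 1 hr at 37 C, 5% CO2. Blue fluorescence was read at 405/460 nm, with triamterene as reference fluorophore.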
Assay [8] addresses Glucocorticoid receptor (Homo sapiens) (UniProt P04150). Kind of assay: qHTS assay to identify small molecule agonists of the glucocorticoid receptor (GR) signaling pathway (AID 720691; active means well fitted activation curve with a large enough effect in the signal ratio in the repeat runs, not every such curve was filed as active; the % refers to the signal ratio; further: potency means the concentration at half of the fitted maximal effect). The procedure, abridged:
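HeLa GR-bla reporter line; cells pre-incubated 4 h, compound in DMSO 18 h at 37 C; LiveBLAzer B/G FRET substrate 2 h RT; fluorescence intensity read-out.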

Assay [9] is described as follows: qHTS assay to identify small molecule antagonists of the glucocorticoid receptor (GR) signaling pathway - cell viability counter screen (AID 720693). Further: nearly all actives have a fitted effect of over 55% in size.
The nature of assay [10]: qHTS assay for identifying genotoxic compounds that show differential cytotoxicity against isogenic chicken DT40 cell lines with known DNA damage response pathways - wild type cell line (AID 743012). Further: nearly all actives have a fitted effect of over 60% in size. Further: potency means the concentration at half of the fitted maximal effect. The procedure, abridged:
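CellTiter-Glo luminescence readout of viability in wild type DT40 cells after 40 h compound exposure at 37 C/5% CO2; 300 cells/well; reagent incubated 30 min at room temperature before reading.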

The nature of assay [11]: qHTS assay for identifying genotoxic compounds that show differential cytotoxicity against isogenic chicken DT40 cell lines with known DNA damage response pathways - Rev3 mutant cell line (AID 743014). Further: nearly all actives have a fitted effect of over 55% in size. Further: potency means the concentration at half of the fitted maximal effect.
The nature of assay [12]: qHTS assay for identifying genotoxic compounds that show differential cytotoxicity against isogenic chicken DT40 cell lines with known DNA damage response pathways - Rad54/Ku70 mutant cell line (AID 743015). Further: nearly all actives have a fitted effect of over 60% in size.
A short description of assay [13]: qHTS assay to identify small molecule antagonists of the androgen receptor (AR) signaling pathway - cell viability counter screen (AID 743033; further: nearly all actives have a fitted effect of over 45% in size).
The nature of assay [14]: qHTS assay to identify small molecule antagonists of the androgen receptor (AR) signaling pathway using the MDA cell line - cell viability counter screen (AID 743041; further: nearly all actives have a fitted effect of over 45% in size). The procedure, abridged:
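Cytotoxicity counter screen: MDA-kb2 AR-luc cells, compound + R1881, 16 h, 37C, 0% CO2; CellTiter-Fluor added at 15.5 h, fluorescence read after 30 min.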

Assay [15] has as its target Androgen receptor (Homo sapiens) (UniProt P10275). Kind of assay: qHTS assay to identify small molecule agonists of the androgen receptor (AR) signaling pathway (AID 743036; active means well fitted activation curve with a large enough effect in the signal ratio in the repeat runs, with a control signal flat, not every such curve was filed as active; the % refers to the signal ratio). In short, it runs like this:
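Following a 4 h settling period, AR-UAS-bla HEK293 cells were dosed with compounds for 16 h at 37C. A 2 h room-temperature incubation with LiveBLAzer B/G FRET substrate preceded the fluorescence measurement.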

The target is the same in assay [16]. Kind of assay: qHTS assay to identify small molecule agonists of the androgen receptor (AR) signaling pathway using the MDA cell line (AID 743040; further: nearly all actives have a fitted effect of over 20% in size). In short, it runs like this: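 Luciferase read-out, ONE-Glo, 30 min RT. Cells: MDA-kb2 AR-luc, MMTV promoter with AR and GR response elements. Compound exposure 16 h, 37C, 0% CO2, after 5 h pre-incubation. qHTS agonist mode.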

Assay [17] has the same target. Kind of assay: qHTS assay to identify small molecule antagonists of the androgen receptor (AR) signaling pathway using the MDA cell line (AID 743042; further: nearly all actives have a fitted effect of over 55% in size; further: potency means the concentration at half of the fitted maximal effect). The procedure, abridged:
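MDA-kb2 breast carcinoma cells carrying MMTV-luciferase (AR/GR responsive) were co-treated with compounds and the agonist R1881 for 16 h at 37C. Inhibition read as ONE-Glo luminescence; CellTiter-Fluor fluorescence measured in parallel for cytotoxicity.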

Assay [18] addresses Glucocorticoid receptor (Homo sapiens) (UniProt P04150). Kind of assay: qHTS assay to identify small molecule antagonists of the glucocorticoid receptor (GR) signaling pathway (AID 720692; active means well fitted inhibition curve with a large enough effect in the signal ratio in the repeat runs, not every such curve was filed as active; the % refers to the signal ratio). In short, it runs like this: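 Read-out: beta-lactamase FRET substrate fluorescence, 2 h at room temperature, in HeLa cells stably carrying a GRE-driven bla reporter. Compounds were co-incubated with 5 nM dexamethasone agonist (final) for 18 h at 37 C.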

Assay [19] can be described thus: qHTS assay to test for compound auto fluorescence at 590 nm (red) in HEK293 cell free culture (AID 720683). In short, it runs like this: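 Cell-free wells of DMEM with 10% FBS received compound, and intrinsic fluorescence was read at excitation/emission 540/590 nm. Values expressed as equivalence to Rose Bengal sodium.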
For assay [20], the target named is Androgen receptor (Homo sapiens) (UniProt P10275). In words: qHTS assay to identify small molecule antagonists of the androgen receptor (AR) signaling pathway (AID 743035; active means well fitted inhibition curve with a large enough effect in the signal ratio in the repeat runs, not every such curve was filed as active; the % refers to the signal ratio). The procedure, abridged:
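AR-bla HEK293 reporter cells; 4 h settle at 37C/5% CO2; compound + R1881 agonist, 16 h at 37C; LiveBLAzer B/G FRET substrate 2 h RT; fluorescence intensity read. qHTS format.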

Chain of Androgen receptor (Homo sapiens) (P10275 whole entry, looked up): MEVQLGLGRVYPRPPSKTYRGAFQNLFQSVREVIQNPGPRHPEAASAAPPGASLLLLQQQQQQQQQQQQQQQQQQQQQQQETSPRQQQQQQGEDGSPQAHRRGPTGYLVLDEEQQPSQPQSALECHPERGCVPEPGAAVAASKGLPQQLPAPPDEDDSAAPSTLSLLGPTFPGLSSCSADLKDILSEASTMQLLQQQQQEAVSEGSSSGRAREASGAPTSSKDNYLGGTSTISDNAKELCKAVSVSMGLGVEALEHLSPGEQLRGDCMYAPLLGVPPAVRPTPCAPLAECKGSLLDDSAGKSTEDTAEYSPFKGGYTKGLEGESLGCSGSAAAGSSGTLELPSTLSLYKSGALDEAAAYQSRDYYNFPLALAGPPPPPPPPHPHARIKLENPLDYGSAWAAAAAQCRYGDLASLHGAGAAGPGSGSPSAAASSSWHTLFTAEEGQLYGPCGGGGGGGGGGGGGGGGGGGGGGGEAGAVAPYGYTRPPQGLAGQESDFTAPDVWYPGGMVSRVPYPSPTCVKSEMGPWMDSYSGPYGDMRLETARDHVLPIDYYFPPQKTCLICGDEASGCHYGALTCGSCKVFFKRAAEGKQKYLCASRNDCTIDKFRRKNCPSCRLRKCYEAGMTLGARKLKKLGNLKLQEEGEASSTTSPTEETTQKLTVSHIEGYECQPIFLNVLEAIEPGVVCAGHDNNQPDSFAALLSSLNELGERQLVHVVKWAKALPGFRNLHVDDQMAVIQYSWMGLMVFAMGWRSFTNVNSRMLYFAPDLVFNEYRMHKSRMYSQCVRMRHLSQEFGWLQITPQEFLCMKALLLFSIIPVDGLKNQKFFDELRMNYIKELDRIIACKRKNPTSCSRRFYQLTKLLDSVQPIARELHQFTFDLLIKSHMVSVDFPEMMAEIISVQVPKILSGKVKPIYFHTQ
Chain of Glucocorticoid receptor (Homo sapiens) (P04150 whole entry, looked up): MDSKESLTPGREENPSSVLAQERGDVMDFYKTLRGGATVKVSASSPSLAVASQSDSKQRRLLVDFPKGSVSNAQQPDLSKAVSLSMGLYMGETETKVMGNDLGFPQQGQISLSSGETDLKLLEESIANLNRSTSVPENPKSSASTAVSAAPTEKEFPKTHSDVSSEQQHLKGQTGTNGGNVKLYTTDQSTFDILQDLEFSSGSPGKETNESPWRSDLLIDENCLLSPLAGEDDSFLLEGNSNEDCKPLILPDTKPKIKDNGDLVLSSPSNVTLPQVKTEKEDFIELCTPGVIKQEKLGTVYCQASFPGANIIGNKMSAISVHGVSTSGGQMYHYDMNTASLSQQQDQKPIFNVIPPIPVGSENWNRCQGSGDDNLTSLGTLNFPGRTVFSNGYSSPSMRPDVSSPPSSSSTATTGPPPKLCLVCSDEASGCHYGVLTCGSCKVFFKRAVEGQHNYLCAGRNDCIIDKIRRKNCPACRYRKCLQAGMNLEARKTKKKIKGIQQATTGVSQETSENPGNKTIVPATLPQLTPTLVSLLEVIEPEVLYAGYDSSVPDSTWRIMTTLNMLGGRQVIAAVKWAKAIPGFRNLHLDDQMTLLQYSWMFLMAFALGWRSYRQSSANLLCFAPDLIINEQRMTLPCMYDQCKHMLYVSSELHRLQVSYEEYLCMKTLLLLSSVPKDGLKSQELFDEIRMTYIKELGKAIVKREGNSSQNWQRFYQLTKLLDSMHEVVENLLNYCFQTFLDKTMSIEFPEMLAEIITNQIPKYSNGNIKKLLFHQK

As for `CC(=O)OCC(=O)[C@@]1(O)CCC2C3CCC4=CC(=O)CC[C@]4(C)C3[C@@H](O)C[C@@]21C` (stereo partly specified), the molecule was called inactive in assay [1], in [2], in [3], in assay [4], in [5] and in assay [6]. Further, the molecule was called inactive in [7] and in assay [9]. The Potency in assay [8] was 134 nM (active). Besides, the Potency result in assay [10], in assay [11], in [12], in assay [13] and in assay [14] was “inactive” each time.

In the case of `CC(C)(c1ccc(O)cc1)c1ccc(O)cc1`, the molecule was called inactive in assay [1], in [2], in [3], in assay [4], in [5] and in assay [6]. Moreover, the result in [7], in [9] and in assay [15] was inactive. The Potency in assay [10] was 27.3 µM (active); in assay [11] it was 67.8 µM (active) and 50.4 µM (active); in [17], 59.2 µM (active). In addition, the Potency result in assay [13], in assay [16] and in [14] was “inactive” in each case.

In the case of `O=C1CCCC(=O)C1`, the call in [1], in [2], in assay [3], in assay [4], in assay [5] and in assay [6] was inactive. The outcome in [7] and in assay [9] was inactive. Besides, the Potency result in assay [8], in assay [18], in assay [10], in [11], in [12] and in assay [13] was “inactive” each time. In addition, in [14], the Potency result is “inactive”.

Regarding `CCN(Cc1ccncc1)C(=O)C(CO)c1ccccc1` (stereo unspecified), the molecule was called inactive in [2], in [3], in assay [4], in assay [5], in [6] and in [7]. In assay [9], the molecule was classed as inactive. The Potency result in assay [8], in assay [10], in assay [11], in [12], in assay [13] and in assay [14] was “inactive” each time.

For `CCCCNC(=O)NCCCC`, the molecule was called inactive in assay [2], in assay [3], in [19], in assay [4], in assay [5] and in [6]. Further, the outcome in assay [7], in [9] and in [20] was inactive. In addition, the Potency entry in [8], in assay [18], in assay [10], in assay [11], in assay [12] and in [13] was “inactive” throughout. For the same molecule, the Potency entry in assay [16], in [14] and in [17] was “inactive” in each case.

In the case of `CC1=CC(C)C(C=O)CC1` (stereo unspecified), the result in assay [2], in assay [3], in [19], in assay [4], in assay [5] and in [6] was inactive. Also, the call in assay [7] and in assay [9] was inactive. Further, the Potency entry in assay [8], in assay [18], in assay [10], in [11], in assay [13] and in assay [14] was “inactive” throughout.

As for `CCn1ccnc1CC1COc2ccccc2O1` (stereo unspecified), the call in assay [2], in assay [3], in [19], in [4], in assay [5] and in [6] was inactive. Also, the outcome in assay [7], in assay [9], in assay [20] and in assay [15] was inactive. Further, the Potency result in [8], in [10], in assay [11], in assay [12], in [13] and in [16] was “inactive” in each case. The Potency result in [14] and in assay [17] was “inactive” throughout.

As for `CCSC(=O)N(CC(C)C)CC(C)C`, the result in [2], in assay [3], in assay [19], in assay [4], in [5] and in [6] was inactive. The molecule was called inactive in assay [7], in [9], in [20] and in assay [15]. The Potency entry in [8], in assay [18], in assay [10], in assay [11], in [12] and in [13] was “inactive” throughout. Also, the Potency result in assay [16], in assay [14] and in [17] was “inactive” throughout.

The values are drawn from PubChem BioAssay (Tox21).
